# Reference: PubChem BioAssay
# Several values for one entry are separate records, joined by “and”; a condition that tells them apart may be missing. Equal values may be shown once. Records with an inconclusive call do not appear. Activity calls are given as the source filed them.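 How the source made its calls, unless noted: active means normalized viability below 100% at a tested concentration; inactive means the rest.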
# What was measured:
# [1] = viability loss in pontine glioma line – cell-based, SU-DIPG-XXV, MIPE5.0, CellTiter-Glo, qHTS, dose response (AID 1347065; cut-off not given, nearly all actives have AC50 up to about 26 µM;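 further: cells exposed to compound for 48 hours before ATP readout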); details: CellTiter-Glo ATP luminescence
# [2] = SU-DIPG-VI glioma cell viability, MIPE4.0 library, CellTiter-Glo luminescence, qHTS (AID 1347066; cut-off not given, nearly all actives have AC50 up to about 30 µM;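 further: cells exposed to compound for 48 hours before readout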); details: CellTiter-Glo ATP luminescence
# [3] = SU-DIPG-XXV glioma cell viability, MIPE5.0 library, qHTS (AID 1347068; cut-off not given, nearly all actives have IC50 up to about 30 µM)
# [4] = phospholipid biosynthesis inhibitors in animal cells, primary screen, cell-based, LOPAC library, screen 4 (AID 1347384; call rule not given here); details: phospholipid biosynthesis inhibition screen, at 10 µM
# [5] = survival rescue of mitochondrial mutant cells in low glucose, primary screen, MELAS cybrids, Rieske KO mouse fibroblasts, CellTiter-Glo (AID 1508586;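 active means mean z-score across replicates of 1.96 or higher in either the MELAS or the Rieske mutant cell line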;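 further: z relative to plate mean and SD of compound and empty wells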)
# [6] = viability rescue of complex I mutant cybrids, primary screen, cell-based, galactose medium, ATP luminescence (AID 1645843;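 active means z-score of at least 1.8 in each of two replicates, scored against plate mean and spread of sample wells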;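 further: positive z means more ATP and so rescue of galactose-driven cybrid death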); details: complex I mutant cybrid cells, 72 h, stronger effect = higher value
# [7] = JHH-DIPG-1 glioma cell viability, MIPE5.0 library, CellTiter-Glo luminescence, qHTS (AID 1347067; cut-off not given, nearly all actives have AC50 up to about 26 µM;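 further: cells exposed to compound for 48 hours before readout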); details: JHH-DIPG-1 glioma viability, CellTiter-Glo ATP luminescence
# [8] = sensitizers of A549 cells to miR-34 induction, primary screen, imaging, A549 dox-inducible miR-34, nuclei and caspase counts (AID 1347080;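 active means compounds whose cell count with miR-34 switched on is under 0.7 times the count with it off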); details: A549 miR-34 inducible, Hoechst nuclei count, 48 h
# [9] = target: NAD(+) hydrolase SARM1 (Homo sapiens) (UniProt Q6SZW1); experiment: SARM1 TIR NADase inhibitors, cell lysate, NAD-Glo luminescence (AID 1508614;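 active means compound whose remaining NAD level is above about 45 nM, limit read from the data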); details: SAM-TIR HEK293T lysate NADase, at 1 µM, stronger effect = higher value
# [10] = target: Mitogen-activated protein kinase 7 (Homo sapiens) (UniProt Q13164); experiment: ERK5 transactivation activators in reporter cells, primary screen, cell-based, HTS (AID 1508626;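 active means luciferase signal above three times the same-plate solvent-only control wells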;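 further: luciferase driven by Gal4-ERK5 fusion binding five Gal4 sites before minimal TATA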); details: HeLa Gal4-ERK5 transactivation, 18 h, at 5 µM, stronger effect = higher value
# [11] = inhibitors of Cryptococcus chitosan production, flow cytometry, Cibacron Brilliant Red staining (AID 1347148; call rule not given here;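 further: compound exposure lasted three days at 37 degrees C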); details: Cryptococcus neoformans chitosan, stronger effect = lower value; at 10 µM unless noted
# [12] = ovarian cancer cell viability with rucaparib, profiling panel, oncology-focused library, rucaparib conditional (AID 1508598); details: patient-derived ovarian cancer cells, CellTiter-Glo viability, 144 h, stronger effect = lower value
# [13] = LFS_MB_P medulloblastoma growth inhibition, cell-based, chromothripsis tumors, cisplatin or BGB combos (AID 1671449; in the data active means inhibition above about 80%;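 further: cells exposed for 96 hours; 0% = vehicle DMSO and 100% = killing by high DMSO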); details: LFS_MB_P medulloblastoma cells
# [14] = HDN33 neuroblastoma growth inhibition, cell-based, chromothripsis tumors, cisplatin or BGB combos (AID 1671450; in the data active means inhibition above about 80%;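 further: cells exposed to compound for four days; 0% = vehicle DMSO and 100% = cell killing by high DMSO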); details: HDN33 neuroblastoma cells, stronger effect = higher value
# [15] = ICB984 medulloblastoma cell growth inhibition, synergistic combos for chromothripsis tumors, cisplatin or BGB combos (AID 1671451; call rule not given here;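 further: cells exposed for 96 hours before readout; 0% = vehicle DMSO and 100% = killing by high DMSO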); details: ICB984 medulloblastoma cells, drug combinations, stronger effect = higher value
# [16] = LFS_MB_1R medulloblastoma cell growth inhibition, synergistic combos for chromothripsis tumors, cisplatin or BGB combos (AID 1671452; in the data active means inhibition above about 80%;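 further: cells exposed for 96 hours before readout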); details: LFS_MB_1R medulloblastoma cells, stronger effect = higher value
# [17] = HTB85 osteosarcoma cell growth inhibition, synergistic combos for chromothripsis tumors, BGB or cisplatin IC20 combos (AID 1671453; in the data active means inhibition above about 80%;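 further: cells exposed for 96 hours before readout; 0% = vehicle DMSO and 100% = high DMSO killing control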); details: HTB85 osteosarcoma cells, drug combinations, stronger effect = higher value
# [18] = CRL2098 osteosarcoma cell growth inhibition, synergistic combos for chromothripsis tumors, BGB or cisplatin IC20 combos (AID 1671454; in the data active means inhibition above about 80%;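 further: cells exposed for 96 h before readout; 0% = vehicle DMSO and 100% = killing by high DMSO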); details: CRL2098 osteosarcoma cells, drug combinations, stronger effect = higher value
# [19] = HD-MB03 medulloblastoma cell growth inhibition, synergistic combos for chromothripsis tumors, BGB or cisplatin IC20 combos (AID 1671455; in the data active means inhibition above about 83%;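 further: 0% = vehicle DMSO and 100% = high DMSO as cytotoxic control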); details: HD-MB03 medulloblastoma cells, stronger effect = higher value
# [20] = MELAS cybrid survival, CellTiter-Glo 48 h, stronger effect = higher value
# [21] = Rieske KO mouse fibroblast survival, CellTiter-Glo 72 h
# [22] = measured here: combination with BGB IC40, at 0.05 µM
# Chain of Mitogen-activated protein kinase 7 (Homo sapiens) (Q13164 whole entry, looked up, the tested form may be a part): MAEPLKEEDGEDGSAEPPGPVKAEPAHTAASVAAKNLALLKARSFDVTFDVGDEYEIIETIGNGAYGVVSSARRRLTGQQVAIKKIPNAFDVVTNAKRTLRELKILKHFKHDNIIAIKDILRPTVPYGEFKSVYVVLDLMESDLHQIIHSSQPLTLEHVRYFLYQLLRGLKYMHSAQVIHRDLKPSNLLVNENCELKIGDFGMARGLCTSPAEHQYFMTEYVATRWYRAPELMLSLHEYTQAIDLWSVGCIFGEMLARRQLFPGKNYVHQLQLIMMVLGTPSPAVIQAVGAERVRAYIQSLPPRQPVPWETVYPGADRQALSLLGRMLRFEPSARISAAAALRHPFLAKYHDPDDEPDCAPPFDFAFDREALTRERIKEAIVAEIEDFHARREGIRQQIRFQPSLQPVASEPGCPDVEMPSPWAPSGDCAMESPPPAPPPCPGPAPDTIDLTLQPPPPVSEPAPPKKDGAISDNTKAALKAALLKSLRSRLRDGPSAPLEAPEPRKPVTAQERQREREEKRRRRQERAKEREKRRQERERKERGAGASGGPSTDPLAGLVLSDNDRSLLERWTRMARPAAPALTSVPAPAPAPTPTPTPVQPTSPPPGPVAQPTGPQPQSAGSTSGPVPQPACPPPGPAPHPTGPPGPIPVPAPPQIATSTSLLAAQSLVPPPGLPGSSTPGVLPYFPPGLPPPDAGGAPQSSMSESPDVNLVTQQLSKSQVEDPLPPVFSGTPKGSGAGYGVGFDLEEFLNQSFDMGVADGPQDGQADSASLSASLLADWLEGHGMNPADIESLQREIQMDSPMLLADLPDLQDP
# Chain of NAD(+) hydrolase SARM1 (Homo sapiens) (Q6SZW1 whole entry, looked up, the tested form may be a part): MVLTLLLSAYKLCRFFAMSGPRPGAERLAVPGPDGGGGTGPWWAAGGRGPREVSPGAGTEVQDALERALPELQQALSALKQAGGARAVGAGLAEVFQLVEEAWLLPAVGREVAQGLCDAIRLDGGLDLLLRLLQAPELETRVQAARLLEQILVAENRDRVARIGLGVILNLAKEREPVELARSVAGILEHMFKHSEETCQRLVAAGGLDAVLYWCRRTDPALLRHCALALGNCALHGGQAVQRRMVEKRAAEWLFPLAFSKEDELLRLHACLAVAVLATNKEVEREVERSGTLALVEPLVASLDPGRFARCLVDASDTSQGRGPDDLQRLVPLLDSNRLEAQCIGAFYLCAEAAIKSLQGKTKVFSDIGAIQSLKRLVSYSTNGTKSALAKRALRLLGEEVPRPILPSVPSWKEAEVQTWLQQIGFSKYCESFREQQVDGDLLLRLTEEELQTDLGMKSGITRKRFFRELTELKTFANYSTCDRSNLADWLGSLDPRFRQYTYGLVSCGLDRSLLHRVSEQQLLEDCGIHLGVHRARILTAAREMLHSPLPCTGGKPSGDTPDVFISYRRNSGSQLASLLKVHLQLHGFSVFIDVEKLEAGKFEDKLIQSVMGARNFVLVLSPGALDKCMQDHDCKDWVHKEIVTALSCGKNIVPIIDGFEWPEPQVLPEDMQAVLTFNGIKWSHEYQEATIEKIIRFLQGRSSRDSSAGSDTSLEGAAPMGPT
compound,measurement,setting,value
CN(CCOc1ccc(NS(C)(=O)=O)cc1)CCc1ccc(NS(C)(=O)=O)cc1,outcome,[1],inactive
same,outcome,[2],inactive
same,outcome,[3],inactive
same,outcome,[4],inactive
same,z-score,[5]; [20],-0.0974 (inactive) and 0.133 (inactive) and -0.631 (inactive)
same,z-score,[5]; [21],-0.727 and -0.208 and -0.315
same,z-score,[6],0.355 (inactive) and 0.06 (inactive) and 0.77 (inactive)
CC(C)[C@H](N)C(=O)OCCOCn1cnc2c(=O)[nH]c(N)nc21,outcome,[1],inactive
same,outcome,[7],inactive
same,outcome,[3],inactive
same,fold change,"[8]; stronger effect = lower value, cell number ratio, induced over uninduced",0.847 (inactive)
same,fold change,[8]; measured here: relative caspase fold change +Dox/-Dox,1.65
same,cell count,"[8]; measured here: total cells with miR-34 induction, stronger effect = lower value",9730
same,cell count,[8]; measured here: total cells without miR-34 induction,11500
same,z-score,[5]; [20],0.38 (inactive) and 0.156 (inactive)
same,z-score,[5]; [21],0.16 and -0.416
same,remaining NAD,[9],10 nM (inactive)
same,luciferase signal,[10],32 AU (inactive)
same,z-score,[6],0.625 (inactive)
O=c1c(O)c(-c2ccc(O)c(O)c2)oc2cc(O)cc(O)c12,outcome,[1],inactive
same,outcome,[7],inactive
same,outcome,[3],inactive
same,fold fluorescence,[11],2.95 [at 165.4 µM] (active)
same,outcome,[4],inactive
same,z-score,[5]; [20],-0.4 (inactive) and -0.42 (inactive)
same,z-score,[5]; [21],-1.01 and 0.378
same,viability,"[12]; at 0.000305 µM, OCI-C5x cells, with rucaparib 10 µM, 100% = cells with rucaparib alone",118% (inactive)
same,viability,"[12]; at 0.000305 µM, OCI-C5x cells, without rucaparib",113% (inactive)
same,viability,"[12]; at 0.000305 µM, OCI-P5x cells, with rucaparib 20 µM, 100% = cells with rucaparib alone",92% (active)
same,viability,"[12]; at 0.000305 µM, OCI-P5x cells, without rucaparib",92.3% (active)
same,viability,"[12]; at 0.00122 µM, OCI-C5x cells, with rucaparib 10 µM, 100% = cells with rucaparib alone",122% (inactive)
same,viability,"[12]; at 0.00122 µM, OCI-C5x cells, without rucaparib",119% (inactive)
same,viability,"[12]; at 0.00122 µM, OCI-P5x cells, with rucaparib 20 µM, 100% = cells with rucaparib alone",97.3% (active)
same,viability,"[12]; at 0.00122 µM, OCI-P5x cells, without rucaparib",102% (inactive)
same,viability,"[12]; at 0.00488 µM, OCI-C5x cells, with rucaparib 10 µM, 100% = cells with rucaparib alone",117% (inactive)
same,viability,"[12]; at 0.00488 µM, OCI-C5x cells, without rucaparib",129% (inactive)
same,viability,"[12]; at 0.00488 µM, OCI-P5x cells, with rucaparib 20 µM, 100% = cells with rucaparib alone",104% (inactive)
same,viability,"[12]; at 0.00488 µM, OCI-P5x cells, without rucaparib",105% (inactive)
same,viability,"[12]; at 0.0195 µM, OCI-C5x cells, with rucaparib 10 µM, 100% = cells with rucaparib alone",127% (inactive)
same,viability,"[12]; at 0.0195 µM, OCI-C5x cells, without rucaparib",125% (inactive)
same,viability,"[12]; at 0.0195 µM, OCI-P5x cells, with rucaparib 20 µM, 100% = cells with rucaparib alone",105% (inactive)
same,viability,"[12]; at 0.0195 µM, OCI-P5x cells, without rucaparib",105% (inactive)
same,viability,"[12]; at 0.0781 µM, OCI-C5x cells, with rucaparib 10 µM, 100% = cells with rucaparib alone",114% (inactive)
same,viability,"[12]; at 0.0781 µM, OCI-C5x cells, without rucaparib",125% (inactive)
same,viability,"[12]; at 0.0781 µM, OCI-P5x cells, with rucaparib 20 µM, 100% = cells with rucaparib alone",105% (inactive)
same,viability,"[12]; at 0.0781 µM, OCI-P5x cells, without rucaparib",109% (inactive)
same,viability,"[12]; at 0.313 µM, OCI-C5x cells, with rucaparib 10 µM, 100% = cells with rucaparib alone",111% (inactive)
same,viability,"[12]; at 0.313 µM, OCI-C5x cells, without rucaparib",127% (inactive)
same,viability,"[12]; at 0.313 µM, OCI-P5x cells, with rucaparib 20 µM, 100% = cells with rucaparib alone",101% (inactive)
same,viability,"[12]; at 0.313 µM, OCI-P5x cells, without rucaparib",112% (inactive)
same,viability,"[12]; at 1.25 µM, OCI-C5x cells, with rucaparib 10 µM, 100% = cells with rucaparib alone",111% (inactive)
same,viability,"[12]; at 1.25 µM, OCI-C5x cells, without rucaparib",125% (inactive)
same,viability,"[12]; at 1.25 µM, OCI-P5x cells, with rucaparib 20 µM, 100% = cells with rucaparib alone",103% (inactive)
same,viability,"[12]; at 1.25 µM, OCI-P5x cells, without rucaparib",107% (inactive)
same,viability,"[12]; at 5 µM, OCI-C5x cells, with rucaparib 10 µM, 100% = cells with rucaparib alone",109% (inactive)
same,viability,"[12]; at 5 µM, OCI-C5x cells, without rucaparib",120% (inactive)
same,viability,"[12]; at 5 µM, OCI-P5x cells, with rucaparib 20 µM, 100% = cells with rucaparib alone",90.4% (active)
same,viability,"[12]; at 5 µM, OCI-P5x cells, without rucaparib",107% (inactive)
same,luciferase signal,[10],72 AU (inactive)
same,z-score,[6],-0.695 (inactive) and -0.855 (inactive)
same,inhibition,"[13]; at 0.5 µM, stronger effect = higher value",-5.93% (inactive)
same,inhibition,"[13]; measured here: combination with BGB IC20, at 0.005 µM",17%
same,inhibition,"[13]; measured here: combination with BGB IC40, at 0.005 µM",13.5%
same,inhibition,[13]; [22],25.1%
same,inhibition,"[13]; measured here: combination with cisplatin, at 0.5 µM, stronger effect = higher value",-24.2%
same,inhibition,"[13]; measured here: combination with cisplatin, at 5 µM, stronger effect = higher value",20.2%
same,inhibition,"[14]; BGB combo, at 5 µM",-9.66%
same,inhibition,[14]; at 0.5 µM,-7.52% (inactive)
same,inhibition,"[14]; cisplatin combo, at 5 µM",10.5%
same,inhibition,"[14]; measured here: with BGB IC20 combination, at 0.5 µM",-21.2%
same,inhibition,"[14]; measured here: with cisplatin IC20 combination, at 0.5 µM",12.4%
same,inhibition,"[14]; single agent, at 5 µM",-15.2%
same,inhibition,"[15]; BGB IC20 combo, at 0.005 µM",14%
same,inhibition,"[15]; BGB IC40 combo, at 0.005 µM",-3.66%
same,inhibition,"[15]; BGB IC40 combo, at 0.05 µM",-21.1%
same,inhibition,[15]; at 0.5 µM,2.09% (inactive)
same,inhibition,"[15]; cisplatin combo, at 0.05 µM",-21.1%
same,inhibition,"[15]; cisplatin combo, at 0.5 µM",-0.46%
same,inhibition,"[15]; cisplatin combo, at 5 µM",-2.17%
same,inhibition,"[15]; measured here: 5 uM single agent, at 5 µM",2.61%
same,inhibition,[16]; at 0.5 µM,-24.6% (inactive)
same,inhibition,[16]; [22],7.65%
same,inhibition,"[16]; measured here: combination with cisplatin, at 0.5 µM",-39%
same,inhibition,"[16]; measured here: combination with cisplatin, at 5 µM",-2.19%
same,inhibition,[17]; at 0.5 µM,-16.3% (inactive)
same,inhibition,"[17]; measured here: with BGB IC20, at 0.5 µM",-21.8%
same,inhibition,"[17]; measured here: with BGB IC20, at 5 µM",-1.29%
same,inhibition,"[17]; measured here: with cisplatin IC20, at 0.5 µM",-33.8%
same,inhibition,"[17]; measured here: with cisplatin IC20, at 5 µM",-25%
same,inhibition,"[17]; single agent, at 5 µM",-18.2%
same,inhibition,[18]; at 0.5 µM,-28.1% (inactive)
same,inhibition,"[18]; measured here: combination with BGB at IC20, at 0.5 µM",-37.5%
same,inhibition,"[18]; measured here: combination with cisplatin at IC20, at 0.5 µM",-36.5%
same,inhibition,[19]; at 0.5 µM,-8.42% (inactive)
same,inhibition,"[19]; measured here: combo with BGB at IC20, at 0.5 µM",-5.54%
same,inhibition,"[19]; measured here: combo with cisplatin at IC20, at 0.5 µM",-14%
